# Screens: PubChem BioAssay, National Center for Advancing Translational Sciences (NCATS)
# Sm TGR block: qHTS Assay for the Inhibitors of Schistosoma Mansoni Peroxiredoxins | Schistosoma mansoni thioredoxin glutathione reductase (TGR), Q962Y6 | purified TGR, DTNB reduction, TNB absorbance 405 nm | Potency, µM (series often up to 114 µM), for inactives: at the highest dose activity change, negative = inhibition, most hits filed as inhibitors | 3% of 360,000 active | AID 485364, 2010; active = well fitted inhibition curve with a large enough effect; inconclusive = small, poorly fitted or top-dose-only effect; inactive = no such curve, though single readings can be large or run the other way; also: potency is read from the fitted curve at half-maximal effect; % is scaled to controls: 0 for no effect and ±100 for the full control effect; nearly all actives have a fitted effect of over 60% in size
#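 First, TGR (20 nM dispensed) and NADPH were mixed with compound. Second, a 15 min room-temperature incubation followed. Third, further NADPH and then DTNB were added to start the reaction. Finally, TNB absorbance was monitored kinetically.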
# Shiga inhibitor: A qHTS for Small Molecule Inhibitors of Shiga Toxin. Vero cells, Shiga toxin protein synthesis inhibition reporter. inhibition, % at 38.7 µM. 9.2% of 290,000 active. AID 2315, 2010; in the data active = inhibition mostly above about 28%, no sharp cut-off; inactive = mostly below about 43%; also: 0% is about no effect
# FMDV antiviral: High Throughput Screening for Foot and Mouth Disease Virus Antivirals. FMDV antiviral cell-based qHTS. Potency, µM (highest dose often 57.9 µM), without a hit: at the top dose activity change, negative = inhibition, usual class: inhibitors. 1.2% of 410,000 active; calls by dose curve; tested in HEK293T cells; also: read-out not given here; potency is read from the fitted curve at half-maximal effect; % is scaled to controls: 0 for no effect and ±100 for the full control effect; nearly all actives have a fitted effect of over 45% in size
# CHX counter: Cycloheximide Counterscreen for Small Molecule Inhibitors of Shiga Toxin; cell reporter, cycloheximide protein synthesis inhibition counterscreen; AID 2314, 2010; 12% of 300,000 active; max response, %; in the data active = max response mostly above about 13%, no sharp cut-off; inactive = mostly below about 14%; also: read at 38.3 µM for the half of the compounds with a filed dose; 0% is about no effect
# * hit, by the source's call; ? = inconclusive; . = no result shown; + = active, no number. Rows were chosen to be rich in hits. Some 12% of all compounds tested hit in one or more screens of this group.
SMILES,Sm TGR block,Shiga inhibitor,FMDV antiviral,CHX counter
Cc1cccc(NC(=O)CN2C(=O)c3cccnc3Oc3ccc(Cl)cc32)c1C,2.6%,.,-5.5%,.
N#Cc1ccccc1CSc1nc2ccc(NC(=O)c3ccccc3C(=O)O)cc2s1,7.0%,79.4*,13.9%,27.3*
COc1cc(NC(=O)C(Cc2ccccc2)NS(=O)(=O)c2cccs2)cc(OC)c1 (stereo not drawn),-0.2%,.,0.0%,.
CCc1ccccc1NC(=O)CCc1nc(-c2cccs2)no1,-4.1%,48.3*,20.4%,20.3
CCC(=O)Nc1ccc(NCc2ccc(-c3ccccc3)cc2)cc1,-1.6%,0.2,-9.3%,-2.7
Cc1oc(-c2ccccc2F)nc1CSCC(=O)N1CCN(c2ccccc2)CC1,-2.3%,.,?,.
Cc1ccc(NC(=O)c2nnn(CC(=O)Nc3ccc4c(c3)OCO4)c2N)cc1C,-1.5%,22.9,3.0%,20.7*
O=C(Nc1ccc2c(c1)OCO2)c1ccc(CN2CCOCC2)cc1,-0.7%,59.8*,-8.1%,39.7*
O=C(COc1ccc(Cl)cc1)NC1CCSC1=O (stereo not drawn),29.4%,53.4*,11.7%,19.2*
O=C(COc1cccnc1[N+](=O)[O-])NCc1ccc(F)cc1,22.3%,-6.7,0.3%,-4.6
Oc1ccccc1/C=N/Nc1cccc2cccnc12,-13.9%,101.0*,14.5%,29.6*
CCOC(=O)c1c(C)n(-c2ccc(C)cc2)c2c(C(C(C)=O)C(=O)O)c(Br)c(O)c(O)c12 (stereo not drawn),?,-15.9,0.0%,13.5
CSC(=S)N/N=C(\C)c1ccc(Br)cc1,0.2%,45.3*,-2.1%,29.5*
O=C(N/N=C/C(Br)=C/c1ccccc1)c1ccc([N+](=O)[O-])cc1,6.5%,4.0,9.5%,11.3
CN(C)c1ccc(CNC(=O)CN2C(=O)CCn3nc(-c4cn(C)c5ccccc45)cc32)cc1,-0.2%,.,-15.4%,.
Nc1nc(CN2CCCCCC2)nc(Nc2ccccc2)n1,8.1%,-5.3,5.6%,-0.7
COc1cc(-c2cc(OC)c3c(C)oc(C)c3c(=O)c2)ccc1OC(=O)c1cccc(Cl)c1,-13.8%,.,?,.
Cc1ccccc1Nc1nc(N)nc(COC(=O)c2ccc(O)cc2)n1,-16.9%,-4.3,10.0%,20.4*
O=C1NC(=O)N(Cc2ccccc2)C(=O)/C1=C/c1cnn(-c2ccccc2)c1,?,51.3*,.,30.4*
CS(=O)(=O)NCCCNc1ccc(C(F)(F)F)cc1[N+](=O)[O-],-23.3%,19.4,-7.7%,14.8
CSc1cccc(NC(=O)CN(C)S(=O)(=O)c2ccccc2)c1,1.7%,18.2,.,17.9*
CCCN(C(=O)c1cc2c(=O)oc3ccccc3c2s1)c1ccccc1C,23.1%,.,39.8µM*,.
Cc1ccc(OCC(=O)Nc2ccc3nc(SCC(=O)N4CCOCC4)sc3c2)cc1C,-1.9%,.,?,.
COC(=O)c1cccc(NC(=O)/C=C/c2ccc3c(c2)OCO3)c1,5.1%,21.3*,-2.8%,42.7*
Cc1cc(C)c(Cn2c(C)c(CNCCCc3ccccc3)c(C(=O)O)c2C)c(C)c1,-23.7%,.,-6.7%,.
SMILES,Sm TGR block,Shiga inhibitor,FMDV antiviral,CHX counter
CC(C)[C@H](NC(=O)c1cccc(S(=O)(=O)N2CCOCC2)c1)C(=O)Nc1nc2ccccc2s1,-9.6%,+,51.6%,25.7*
CCOc1ccc(C2C(C#N)=C(N)Oc3c2c(=O)oc2ccccc32)cc1 (stereo not drawn),1.8%,-17.1,-9.4%,6.7
COc1ccc(-c2cc(=O)c3ccccc3o2)cc1,7.2%,51.6*,25.6%,18.8*
O=C(CSc1ccc(-c2cccc([N+](=O)[O-])c2)nn1)N1CCCCC1,10.4%,29.6,-7.4%,18.1
Cc1ccc(NC(=O)CCN2C(=O)c3ccccc3Sc3ncccc32)c(Cl)c1,11.1%,.,-3.6%,.
Cc1cc(OCC(=O)N2CCCCCC2)ccc1[N+](=O)[O-],4.1%,17.3,28.4%,42.5*
Cc1ccc(Nc2nc(N)nc(CN3CCN(C(=O)c4ccco4)CC3)n2)cc1Cl,39.8µM*,51.1,-4.0%,10.8
Cc1ccc(S(=O)(=O)Cc2ccc(C(=O)N3CCCC3)o2)cc1,44.7µM*,15.7,-3.1%,7.8
S=C(Nc1ccc2cn[nH]c2c1)Nc1ccccc1Cl,?,51.0*,51.2%,72.6*
CCN(CC)S(=O)(=O)c1cc(NC(=O)c2ccc3c(c2)NC(=O)C(C)S3)ccc1C (stereo not drawn),-2.8%,.,25.1µM*,.
COc1ccc(/C=C/C(=O)C(C)(C)C)cc1OC,43.2%,11.8,-4.5%,15.6*
Cc1ccccc1-c1nc(CS(=O)(=O)CC(=O)NCc2ccco2)c(C)o1,?,-3.8,1.0%,12.0
Cn1c(SCC(=O)c2ccccc2)nnc1-c1ccccn1,-0.9%,113.0*,0.0%,53.4*
O=C(Cc1ccc2c(c1)CCCC2)Nc1ccc2ccccc2c1,-1.0%,+,57.8%,43.4*
Cn1c(SCC(=O)N=Nc2c(O)[nH]c3ccccc23)nc2ccccc21,-12.4%,10.0,.,-2.6
CCN(Cc1nc(-c2ccc(Cl)cc2)no1)CC1CCCO1 (stereo not drawn),1.9%,16.5,-3.3%,14.5*
CCN1C(=O)[C@H]2[C@@H](c3ccc(-c4ccc(F)cc4)cc3)N[C@@](CC(C)C)(C(=O)OC)[C@H]2C1=O,-13.3%,.,0.0%,.
O=C(CCCCCn1c(=O)[nH]c2ccccc2c1=O)NCc1cccc(Cl)c1,4.2%,.,13.0%,.
C/C(=N\NC(=S)Nc1ccccc1C)c1ccc(O)cc1,8.3%,42.6,12.8%,12.6*
Cc1ccc(-c2noc(-c3ccccc3C(=O)NCc3ccco3)n2)cc1,?,62.6*,17.9%,33.1*
C=CCc1cccc2cc(C(=O)O)c(=O)oc12,-11.1%,-7.9,-2.7%,-5.1
Cc1ccc(C(=O)Nc2ccc(N3CCCCC3)cc2)cc1,.,.,0.0%,.
COc1ccc(C(=O)NC2CCCc3c2cnn3-c2ccc(C)c(C)c2)c(OC)c1OC (stereo not drawn),-1.1%,8.0,?,-0.7
COc1ccc(NC(=O)CN2CCCCC2)cc1,-10.5%,65.9,23.8%,34.4*
O=C(O)C1Nc2c(O)cccc2C2C=CCC12 (stereo not drawn),8.91µM*,-14.2,-28.5%,-2.8
SMILES,Sm TGR block,Shiga inhibitor,FMDV antiviral,CHX counter
CCCc1nnc(NC(=O)c2nc(S(=O)(=O)Cc3ccc(C)cc3)ncc2Cl)s1,25.1µM*,44.4*,35.5µM*,30.5*
Cc1ccc(-n2[nH]c(C)c(C=NC34CN5CN(CN(C5)C3)C4)c2=O)cc1C,3.5%,7.9,-4.4%,19.0
Cc1cc2n(n1)C(c1ccc3c(c1)OCO3)Nc1ccccc1-2 (stereo not drawn),-12.7%,-1.7,9.0%,10.9
O=C(COc1cccc2cccnc12)N/N=C/c1ccccc1O,-20.3%,-0.8,4.6%,8.6
CC(=O)Nc1ccccc1NC(=O)C/C(C)=N/NC(=O)c1cccnc1,0.6%,48.5*,23.8%,13.6
O=C(c1ccc(Nc2nc3ccccc3n3nnnc23)cc1)N1CCN(c2ccc(F)cc2)CC1,3.9%,.,-7.6%,.
O=C(N/N=C/c1c(Cl)cccc1Cl)c1ccc(F)cc1,2.7%,21.5,69.8%,3.4
O=C(O)/C=C/C(=O)Nc1ccccc1SC(F)(F)C(F)(F)C(F)(F)F,44.7µM*,-4.6,?,-2.6
CN(C)CCCN(C(=O)c1ccc2c(c1)OCCO2)c1nc2cc3c(cc2s1)OCO3,-18.6%,19.1,-5.7%,1.6
CC(=O)Nc1ccc(S(=O)(=O)c2ccc(N)cc2)cc1N,8.9%,-16.3,-9.0%,-3.2
CCN(CC)S(=O)(=O)c1ccc(Cl)nc1,21.3%,-9.2,4.8%,1.3
